Reference: PubChem BioAssay AID624483 (NMMLSC, 2012)
The campaign covered roughly 360,000 compounds. About 11,000 (3.1%) were called active. Roughly 2% stayed inconclusive and do not appear here. This is one part of a sample in which actives are shown more often than they occur. No stated cut-off is given here; in the data, active means fluorescence intensity above about 16000; inconclusive means no clear call, values can overlap the other calls; inactive means below that.

experiment: counter-screen for toxin protease inhibitors: compound fluorescence, primary screen, artefact control for toxin protease inhibitor project, biochemical, multiplex microsphere, HTS (AID 624483); conditions: compound autofluorescence counterscreen, microsphere flow cytometry; stronger effect = higher value

SMILES	fluorescence intensity
CCOC(=O)C1C(=O)NCC1c1ccccc1 (centres undefined)	9370 (inactive)
NC(=O)CSc1nnc(NC(=O)c2ccc(Br)o2)s1	5930 (inactive)
CCc1ccccc1NC(=O)CSc1nnc(-c2ccncc2)o1	4930 (inactive)
CCOCCCN1C(=O)CN(C2CCCCC2)C(=O)C1c1ccc(OCC)c(OC)c1 (centres undefined)	15500 (inactive)
Cc1ccc(-n2c(=O)c(C#N)cc3c(=O)n4ccccc4nc32)cc1C	24200 (active)
COc1cccc(C(O)c2nc(-c3ccc(C)c(C)c3)cs2)c1 (centres undefined)	3830 (inactive)
Cc1onc(-c2ccccc2)c1C(=O)N1CCN(S(=O)(=O)c2ccccc2C(F)(F)F)CC1	3570 (inactive)
COc1ccc(C(c2nnnn2C2CCCCC2)N2CCN(c3ccccc3F)CC2)cc1 (centres undefined)	2590 (inactive)
COCCOC1CCN(C(=O)c2ccc(OC)c(OC3CCN(C(C)C)CC3)c2)CC1	5660 (inactive)
O=C(CC1Nc2ccccc2NC1=O)Nc1ccccc1 (centres undefined)	3710 (inactive)
O=C(NCCS(=O)(=O)N1CCN(c2ccccc2)CC1)c1cc(=O)c2ccccc2o1	2940 (inactive)
Cn1c(CC(=O)Nc2ccc(F)cc2)nnc1SCC(=O)NC1CCCCC1	3940 (inactive)
Cc1cc(C)c(S(=O)(=O)NCC2CCC(C(=O)NCc3ccc4c(c3)OCO4)CC2)c(C)c1 (centres undefined)	8390 (inactive)
C=CCn1c(SCC(=O)NC(=O)Cc2ccccc2)nc2ccccc2c1=O	8750 (inactive)
COc1cc2ccccc2cc1C(=O)Nc1ccccc1C	3900 (inactive)
CCOn1c(SC(C)C)nc2ccccc2c1=O	10100 (inactive)
CCNC(=O)NC(=O)C(C)OC(=O)c1cc(S(=O)(=O)N2CCCCCC2)ccc1OC (centres undefined)	3480 (inactive)
CCc1ccc(-c2nnn(Cc3nn[nH]n3)n2)cc1	20100 (active)
CC1CCN(c2ccc([N+](=O)[O-])c(SCCO)c2)CC1	6270 (inactive)
Cc1ccc(S(=O)(=O)N2CCC(C(=O)OCC(=O)N3CC(=O)Nc4ccccc43)CC2)cc1	23100 (active)
Cc1ccc(-c2cnc(C(O)c3cccc(C)c3C)[nH]2)cc1 (centres undefined)	3860 (inactive)
COc1cccc(-c2cc(NC(C)=O)c3ncc(-c4cccc(C(C)=O)c4)n3c2)c1	3560 (inactive)
CCCNC(=S)N1CCCC(c2nc3ccccc3[nH]2)C1 (centres undefined)	4060 (inactive)
CCOc1ccc2[nH]c(=S)sc2c1	5910 (inactive)

SMILES	fluorescence intensity
CC(=O)c1c(N2CCOCC2)nc(=S)n(Cc2ccccc2)c1C	2990 (inactive)
CC(C(=O)NC1CCCC1)N1CCN(S(=O)(=O)c2ccccc2Cl)CC1 (centres undefined)	4750 (inactive)
CCOC(=O)c1cccc(NC(=O)CCc2c(C)nc3ncnn3c2C)c1	17600 (active)
CCOc1ccc(-c2noc(CCC(=O)NC3CCCC3)n2)cc1OC	4230 (inactive)
O=C(Nc1cccc(C(=O)N2CCCC2)c1)c1ccccc1	23500 (active)
CC1=C(C(=O)N(C(C)C)C(C)C)CC(CC(=O)NCCCCc2ccccc2)C(=O)N1CCC1=CCCCC1 (centres undefined)	5390 (inactive)
CCOC(=O)C1=C(CSc2nccn2C)NC(=O)NC1c1ccc(OC)cc1 (centres undefined)	24300 (active)
CCOc1ccc(-c2nc(C)sc2CC(=O)O)cc1	22400 (active)
CC(=O)c1c(C)n([O-])c2ccccc2[n+]1=O	23100 (active)
O=C(CNC(=O)c1ccccc1)NCC(=O)OCC(=O)c1ccccc1	5170 (inactive)
COc1cc(F)ccc1-c1cc(C(=O)NCC2CCCCC2)[nH]n1	3000 (inactive)
O=C(c1cc(-c2ccc(Cl)cc2)on1)N1CCN(c2ccccc2)CC1	4120 (inactive)
O=C(/C=C/[C@H]1O[C@@H](n2cnc3c(NC(=O)c4ccccc4)ncnc32)[C@H](O)[C@@H]1O)NCc1ccccc1	6020 (inactive)
C=CCn1c(SCC(=O)NCC2CCCO2)nc2sc(C)c(C)c2c1=O (centres undefined)	5940 (inactive)
CCCCCCCCN1C(=O)[C@H](CC(=O)NCc2cccc3ccccc23)C[C@@]2(C(=O)OC)CCCCC=C12	4630 (inactive)
NCCCNC(=S)NCCCN(Cc1ccc(Cl)cc1)c1ccc(Br)cn1	3820 (inactive)
COc1ccccc1C1CC(=O)n2c(nc(-c3ccccc3)c2-c2ccccc2)S1 (centres undefined)	1950 (inactive)
CSc1ccccc1C(=O)NCc1ccccc1	3280 (inactive)
CN(C)CCCn1c(SCc2ccc(Cl)cc2)nnc1-c1ccncc1	3820 (inactive)
Cc1cc(C(=O)Nc2nnc(C3CC3)s2)c(C)s1	5450 (inactive)
CCc1nc2c(OCCOc3ccccc3)cccn2c1N(C=O)Cc1ccc(OC)cc1	3280 (inactive)
CCCCCCN1CCN(C2CN(Cc3cn(CCCCCC)nn3)S(=O)(=O)C2)CC1 (centres undefined)	5850 (inactive)
C=C(C)CNC(=S)/N=c1\scc(C)n1CC	8000 (inactive)
Cc1noc(C)c1-c1ccc(C(=O)NCc2ccncc2)c2occc12	3470 (inactive)

SMILES	fluorescence intensity
CNc1nnc(-c2ccco2)s1	4180 (inactive)
N#C/C=C\Oc1ccc(Cl)cc1N	23100 (active)
c1ccc(CSc2nnc(-c3ccco3)c(-c3ccco3)n2)cc1	20900 (active)
C[C@H](NC(=O)C1CCN(S(=O)(=O)c2ccccc2)CC1)C(=O)NCc1ccccc1	5500 (inactive)
O=C(NCc1ccccc1Cl)C1CCN(S(=O)(=O)N2CCOCC2)CC1	5690 (inactive)
COc1ccc(C(=O)NCc2ccccc2C)cc1S(=O)(=O)NC1CCCC1	3480 (inactive)
CC(=O)c1cccc(-c2cnc3c(NC=O)cc(-c4ccc(N(C)C)cc4)cn23)c1	3260 (inactive)
Cn1c(=O)c2c(nc(N/N=C/c3cccs3)n2Cc2ccc(Br)cc2)n(C)c1=O	2410 (inactive)
COc1ccc(C2/C=C\CN(S(=O)(=O)c3cccs3)CC(=O)N2Cc2ccc(F)cc2)cc1 (centres undefined)	3100 (inactive)
CC(=O)C1=C(C)NC(=O)NC1c1ccc2c(c1)OCO2 (centres undefined)	4750 (inactive)
CCN(C(=O)CSc1nc(N)cc(=O)[nH]1)C1CCS(=O)(=O)C1 (centres undefined)	3860 (inactive)
CCOC(=O)C1=CCC(c2ccc(F)cc2)N(S(=O)(=O)c2ccc(C)cc2)C1 (centres undefined)	6000 (inactive)
COc1ccc(-c2cc(NC=O)c3ncc(-c4ccccc4)n3c2)cc1OC	4190 (inactive)
Cn1nc(C(F)(F)F)c(C(=O)Nc2cccc(C(F)(F)F)c2)c1SCc1ccc(Cl)cc1	18600 (active)
C=CCn1c(CC(=O)Nc2cccc(OC)c2)nnc1SCC(=O)NC1CCCCC1	21000 (active)
CN1C[C@@H](CO)O[C@@H](n2cnc3c(N4CCN(CCO)CC4)ncnc32)C1	3470 (inactive)
COc1ccc(-c2csc(C(O)c3cccc(Cl)c3)n2)cn1 (centres undefined)	3880 (inactive)
CC(=O)Nc1cccc(NC(=O)CSc2nccn2Cc2ccc(F)cc2)c1	6150 (inactive)
COc1ccccc1-n1ccnc1SCC(=O)NC(C)(C)C	3990 (inactive)
CC(=O)N1Cc2cc(C(=O)NCc3cccc(F)c3)nc(-c3cccc(C4=CCCCC4)c3)c2[C@H]1CCO	5630 (inactive)
Cc1cc(/C=C2/NC(=O)NC2=O)c(C)n1-c1cccnc1	8090 (inactive)
CCc1ccnc(NS(=O)(=O)c2ccc3c(c2)OCCO3)c1	6030 (inactive)
O=[N+]([O-])c1ccc(CN2CC(N3CCC(c4ccccc4)CC3)CS2(=O)=O)cc1 (centres undefined)	4360 (inactive)
COc1ccc(NC(=O)CCC(=O)Nc2nnc(C3CCCCC3)s2)cc1	5270 (inactive)

SMILES	fluorescence intensity
COc1cccc(NC(=O)N2CCC(NC(=O)C(Cc3cccc(C)c3)NC(C)=O)CC2)c1 (centres undefined)	3850 (inactive)
Cc1ccc(-c2nnc(SCC(=O)N/N=C/c3cccs3)n2-c2ccc(C)cc2)cc1	2620 (inactive)
CCS(=O)(=O)Nc1cc(C(=O)OC)ccc1C(=O)OC	20300 (active)
O=C(Nc1ccccc1C(=O)O)c1ccc(N2C(=O)C3CC=CCC3C2=O)cc1 (centres undefined)	4170 (inactive)
CC(=O)Nc1ccc(S(=O)(=O)NC2(C(F)(F)F)C(=O)Nc3c2c(=O)[nH]c(=O)n3Cc2ccccc2)cc1 (centres undefined)	2630 (inactive)
CC1=C(C(=O)OCC2CCCCC2)C(c2ccc(F)cc2)NC(=O)N1 (centres undefined)	3520 (inactive)
COCCn1c(SCc2nc3cc(OC)c(OC)cc3c(=O)[nH]2)nnc1-c1ccncc1	3550 (inactive)
Cc1ccc2nc(NCCCNC(=O)c3cnccn3)c(C#N)cc2c1	20100 (active)
O=S(=O)(NC1CCCCC1N1CCCCC1)c1ccc(Cl)cc1 (centres undefined)	5790 (inactive)
COc1ccc(C(=O)Nc2nc(-c3ccc(S(=O)(=O)N4CCOCC4)cc3)cs2)cc1	20400 (active)
CCOC(=O)c1nnn(-c2nonc2OC)c1-c1ccccc1	20500 (active)
CS(=O)(=O)N1CCN(c2ccc(C(=O)NC3C4CC5CC(C4)CC3C5)cc2[N+](=O)[O-])CC1 (centres undefined)	17000 (active)
CC(=O)Nc1ccc(S(=O)(=O)NCCc2ccccc2)cc1	11200 (inactive)
COc1ncnc2c1N=C1CC(C)(C)CC(N)=C1S2	10000 (inactive)
Cc1ccc(CNC(=O)CCNS(=O)(=O)c2ccc(Br)s2)cc1	3440 (inactive)
CNC(=O)c1nnc(Cc2ccc(Cl)cc2)o1	4900 (inactive)
Cc1ccccc1C(OCCN(C)C)C1CCCCC1 (centres undefined)	2370 (inactive)
CSc1ccc(CN2CCC2(C)C(=O)Nc2ccc(C)c(O)c2)cc1 (centres undefined)	3540 (inactive)
CC1CC(C)CN(CC(=O)Nc2ccc(S(N)(=O)=O)cc2)C1 (centres undefined)	4900 (inactive)
COC(=O)c1cc(OC)c(OC)cc1NC(=O)C1CCCO1 (centres undefined)	18500 (active)
O=C(O)C1CCCCC1C(=O)Nc1ccc(Cl)cc1 (centres undefined)	25300 (active)
CCOc1cc2[nH]c(=S)n(Cc3ccc(C(=O)NCCOC)cc3)c(=O)c2cc1OCC	20100 (active)
